Measurements taken from PubChem BioAssay (NCATS).
Results filed as inconclusive are left out. Active and inactive are the calls of the source. Calls come from the whole dose curve; as a rule, active = well fitted curve in the direction sought with a large enough effect; inconclusive = small, poorly fitted or top-dose-only effect, or another doubt; inactive = no such curve, though single readings can be large; an effect the other way counts as inactive or inconclusive.

Assays:
HEK293T [1] = experiment: qHTS assay to identify novel small-molecules to repurpose for Merkel cell carcinoma treatment (AID 1296009); settings: MCC and control cell lines, CellTiter-Glo viability, 72 h; at 44.8 µM (top of the series) unless noted; note: nearly all actives have a fitted effect of over 60% in size
Summary of the method: (§1)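 Cells were treated for 72 hr at 37 degree celsius with compounds in 8- or 11-point dose response. Viability was read by CellTiter-Glo luminescence, normalized to no-cell (cytotoxicity) and DMSO controls.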

C33A = experiment: Primary qHTS to identify gynecologic anti-cancer compounds using libraries of approved drugs and bioactive compounds (AID 1345084); settings: Gynecologic cancer cell panel viability, ATPlite luminescence, 48 h; series mostly up to 57.5 µM; note: nearly all actives have a fitted effect of over 55% in size; note: potency is the fitted concentration of half-maximal effect; for activity change, negative = cytotoxicity: % is set by controls: 0 for no effect and ±100 for the full control effect
Summary of the method: (§2)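 Measured: luminescence after ATPlite addition (15 min, RT). Exposure: 48 h, 37 C, 5% CO2.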

CAOV3 = experiment: as above; settings: Gynecologic cancer cell panel viability, ATPlite luminescence, 48 h; series mostly up to 57.5 µM
Summary of the method: as §2

CASKI = experiment: as above; settings: Gynecologic cancer cell panel viability, ATPlite luminescence, 48 h; series mostly up to 57.5 µM
Summary of the method: as §2

Es-2 = experiment: as above; settings: Gynecologic cancer cell panel viability, ATPlite luminescence, 48 h; series mostly up to 57.5 µM
Summary of the method: as §2

HeLa = experiment: as above; settings: Gynecologic cancer cell panel viability, ATPlite luminescence, 48 h; series mostly up to 57.5 µM
Summary of the method: as §2

Hek293T [2] = experiment: as above; settings: Gynecologic cancer cell panel viability, ATPlite luminescence, 48 h, control line for the selectivity index; series mostly up to 57.5 µM
Summary of the method: as §2

JEG-3 = experiment: as above; settings: Gynecologic cancer cell panel viability, ATPlite luminescence, 48 h; series mostly up to 57.5 µM
Summary of the method: as §2

HACAT = experiment: qHTS assay to identify novel small-molecules to repurpose for Merkel cell carcinoma treatment (AID 1296009); settings: MCC and control cell lines, CellTiter-Glo viability, 72 h; at 44.8 µM (top of the series) unless noted; note: nearly all actives have a fitted effect of over 60% in size
Summary of the method: as §1

O=C1C[C@@]2(C(=O)N1)C(=O)N(Cc1ccc(Br)cc1F)C(=O)c1cccn12
inactive: outcome (HEK293T [1]) | Potency (C33A) | Potency (CAOV3) | outcome (CASKI) | Potency (Es-2) | Potency (HeLa) | Potency (Hek293T [2]) | Potency (JEG-3)

COC(=O)CCC1(C)C(C(C)(C)O)C(O)CC2(C)Oc3c(C)c4c(c(OC)c3CC21)C(=O)OC4 (stereo not given)
inactive: outcome (HEK293T [1]) inactive [at 17.4 µM] | Potency (C33A) | Potency (CAOV3) | outcome (CASKI) | Potency (Es-2) | Potency (HeLa) | Potency (Hek293T [2]) | Potency (JEG-3)

C[C@@H]1C(=O)O[C@H](C)[C@H]1C[C@@H](O)[C@](C)(O)[C@H]1CC[C@@]2(O)C3=CC(=O)[C@@H]4C[C@@H](O)[C@@H](O)C[C@]4(C)C3CC[C@]12C (stereo not given in full)
inactive: outcome (HEK293T [1]) inactive [at 17.4 µM] | Potency (C33A) | Potency (CAOV3) | outcome (CASKI) | Potency (Es-2) | Potency (HeLa) | Potency (Hek293T [2]) | Potency (JEG-3)

C/C=C(\C)C1C(C)=CC2CCC(OS(=O)(=O)O)C(C)C2C1/C=C/C=C/C(=O)O (stereo not given)
inactive: outcome (HEK293T [1]) inactive [at 17.4 µM] | Potency (C33A) | Potency (CAOV3) | outcome (CASKI) | Potency (Es-2) | Potency (HeLa) | Potency (Hek293T [2]) | Potency (JEG-3)

COc1ccc(-c2ccn(CC[C@](C)(C(=O)NO)S(C)(=O)=O)c(=O)c2)c(F)c1
active: Potency (CAOV3) 22.4 µM | Potency (Es-2) 14.1 µM | Potency (JEG-3) 20 µM
inactive: outcome (HACAT)

CC(CNS(=O)(=O)C(C)C)c1ccc(-c2ccc(C#N)cc2)cc1 (stereo not given)
inactive: outcome (HACAT) | Potency (CAOV3) | Potency (HeLa)

CC(=O)OC1CC2(C)C(CCC(C)C23Cc2c(O)cc4c(c2O3)CNC4=O)C(C)(C)C1O (stereo not given)
inactive: outcome (HEK293T [1]) inactive [at 17.4 µM] | Potency (C33A) | Potency (CAOV3) | outcome (CASKI) | Potency (Es-2) | Potency (HeLa) | Potency (Hek293T [2]) | Potency (JEG-3)

C/C(CO)=C1/CCC23COC(C2)C(O)(C(=O)O)CCC13 (stereo not given)
inactive: outcome (HEK293T [1]) | Potency (C33A) | Potency (CAOV3) | outcome (CASKI) | Potency (Es-2) | Potency (HeLa) | Potency (Hek293T [2]) | Potency (JEG-3)

COc1c(O[C@@H]2O[C@H](CO)[C@@H](O)[C@H](O)[C@H]2O)c(CCC(=O)O)cc2ccoc12
inactive: outcome (HACAT) | Potency (CAOV3) | outcome (CASKI) | Potency (Es-2) | Potency (HeLa) | Potency (Hek293T [2])

CC(CCc1ccc(O)cc1)O[C@@H]1O[C@H](CO[C@@H]2OC(CO)[C@H](O)[C@H]2O)[C@@H](O)[C@H](O)[C@H]1O (stereo not given in full)
inactive: outcome (HEK293T [1]) inactive [at 17.4 µM] | Potency (C33A) | Potency (CAOV3) | outcome (CASKI) | Potency (Es-2) | Potency (HeLa) | Potency (Hek293T [2]) | Potency (JEG-3)

C=C[C@H]1[C@H](O[C@@H]2O[C@H](CO)[C@@H](O)[C@H](O)[C@H]2O)OC=C2C(=O)N3Cc4c([nH]c5ccccc5c4=O)[C@@H]3C[C@H]21
inactive: outcome (HEK293T [1]) inactive [at 17.4 µM] | Potency (C33A) | Potency (CAOV3) | outcome (CASKI) | Potency (Es-2) | Potency (HeLa) | Potency (Hek293T [2]) | Potency (JEG-3)

CC1(C)CC[C@]2(C(=O)O)CC[C@]3(C)C(=CCC4[C@@]5(C)CC[C@H](O[C@H]6O[C@H](C(=O)O)[C@@H](O)[C@H](O[C@@H]7O[C@H](CO)[C@H](O)[C@H](O)[C@H]7O)[C@H]6O)C(C)(C)C5CC[C@]43C)[C@@H]2C1 (stereo not given in full)
inactive: outcome (HEK293T [1]) inactive [at 9.27 µM] | activity change, negative = cytotoxicity (C33A) 17.4% [at 11.6 µM] | activity change, negative = cytotoxicity (CAOV3) 23.8% [at 11.6 µM] | activity change, negative = cytotoxicity (CASKI) 10.6% [at 11.6 µM] | activity change, negative = cytotoxicity (Es-2) 0.636% [at 11.6 µM] | activity change, negative = cytotoxicity (HeLa) -3.8% [at 11.6 µM] | activity change, negative = cytotoxicity (Hek293T [2]) 18.4% [at 11.6 µM] | activity change, negative = cytotoxicity (JEG-3) -1.28% [at 11.6 µM]

CC1=C2C[C@@]3(C)[C@@H](CCC[C@@H]3C)C[C@@]2(O)OC1=O
inactive: outcome (HACAT) | Potency (C33A) | outcome (CASKI) | Potency (Es-2) | Potency (HeLa) | Potency (Hek293T [2]) | Potency (JEG-3)

O=C(O[C@@H]1O[C@H](CO)[C@@H](O)[C@H](O)[C@H]1O)c1ccccc1
inactive: outcome (HEK293T [1]) | Potency (C33A) | Potency (CAOV3) | outcome (CASKI) | Potency (Es-2) | Potency (HeLa) | Potency (Hek293T [2]) | Potency (JEG-3)
